Values joined by “and” are separate entries in the source; they are usually repeats but may differ in a detail not shown here. Equal values may be shown once. Inconclusive results are not listed. Active and inactive are the calls of the source. The call rests on the fitted dose curve; in most records, active means well fitted activation curve with a large enough effect; inconclusive means small, poorly fitted or top-dose-only effect; inactive means no such curve, though single readings can be large or run the other way.
biological target: Cellular tumor antigen p53 (Homo sapiens) (UniProt P04637); test: Primary qHTS for small molecule compounds that upregulate eGFP-tagged delta133p53alpha (in N-terminal) cells. (AID 2060322); details: NCI-H358 eGFP-delta133p53alpha fluorescence, 24 h; activation: stronger effect = higher value; further: nearly all actives have a fitted effect of over 75% in size;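 on activation: cells pre-induced with doxycycline then dosed without doxycycline; series mostly up to about 56 µM; 0% = DMSO vehicle and 100% = reference activator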
Procedure, shortened: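 NCI-H358 cells pre-induced 24 h with 10 ng/ml doxycycline for eGFP-delta133p53alpha, plated dox-free and exposed 24 h at 37C to titrated compounds. Fixed, Hoechst-stained; gated GFP peak intensity by laser scanning cytometry, normalized to DMSO (0%) and 57.5 uM 5-azacytidine (100%).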
Potency means the concentration at half of the fitted maximal effect.

Chain of Cellular tumor antigen p53 (Homo sapiens) (P04637 whole entry, looked up): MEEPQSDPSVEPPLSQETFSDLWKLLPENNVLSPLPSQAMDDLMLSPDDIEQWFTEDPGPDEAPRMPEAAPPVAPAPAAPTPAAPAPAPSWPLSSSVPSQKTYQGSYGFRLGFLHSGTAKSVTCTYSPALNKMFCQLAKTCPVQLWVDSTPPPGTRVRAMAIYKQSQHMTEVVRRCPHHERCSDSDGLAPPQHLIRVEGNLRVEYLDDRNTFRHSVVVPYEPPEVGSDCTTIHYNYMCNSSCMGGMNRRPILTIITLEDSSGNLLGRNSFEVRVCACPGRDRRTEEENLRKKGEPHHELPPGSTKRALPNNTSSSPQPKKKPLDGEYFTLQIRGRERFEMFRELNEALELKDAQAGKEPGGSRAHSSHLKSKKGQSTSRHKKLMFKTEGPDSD

| SMILES | activation | Potency |
| --- | --- | --- |
| COc1cc2c(c(O)c1OC/C=C(\C)CC/C=C(/C)CCC=C(C)C)CN(C(CCC(=O)O)C(=O)O)C2=O (stereo not given) | -30.5% (inactive) |  |
| O=C(OCC1=CC(O)C2C=CO[C@@H](O[C@@H]3O[C@H](CO)[C@@H](O)[C@H](O)[C@H]3O)C12)c1ccccc1 (stereo not given in full) | -17.6% (inactive) |  |
| CC(=O)NCCCCn1c2c(c3ccccc31)C(=O)NCC2 | -13.4% (inactive) |  |
| C[C@@H]1[C@H]2[C@H](O[C@@H]3O[C@H](CO)[C@@H](O)[C@H](O)[C@H]3O)OC=C(C(=O)O)[C@H]2C[C@@H]1OC(=O)/C=C/c1ccc(O)cc1 | 18.8% (inactive) |  |
| COc1ccc(CN2CCN(C(c3ccc(F)cc3)c3ccc(F)cc3)CC2)c(OC)c1OC | -1.69% (inactive) and -6.68% (inactive) |  |
| CC(=O)O[C@@H]1[C@H](O[C@@H]2O[C@H](CO)[C@@H](O)[C@H](O)[C@H]2O)[C@@H](O[C@@H]2O[C@@H](C)[C@H](O)[C@@H](O[C@@H]3O[C@H](CO)[C@@H](O)[C@H](O)[C@H]3O)[C@H]2O)[C@H](OC(=O)C23CCC4(C)C(=CCC5C6(C)CC(O)C(O[C@@H]7O[C@H](C(=O)O)[C@@H](O)[C@H](O)[C@H]7O)C(C)(C(=O)O)C6CCC54C)C2CC(C)(C)CC3O)O[C@@H]1C (stereo not given in full) | 22.9% (inactive) |  |
| O=C(CC1C(=O)Nc2ccccc21)OC[C@H]1O[C@@H](OCCc2ccc(O)cc2)[C@H](O)[C@@H](O)[C@@H]1O (stereo not given in full) | 0% (inactive) |  |
| C=C(C(=O)O)C1CC(O)C2(C)CCCC(=C)C2C1 (stereo not given) | 3.82% (inactive) |  |
| CC(C)=CCC[C@](C)(O[C@@H]1O[C@H](CO)[C@@H](O)[C@H](O)[C@H]1O)[C@H]1CC[C@]2(C)[C@@H]1[C@H](O)CC1[C@@]3(C)CC[C@H](O)C(C)(C)C3[C@@H](O[C@@H]3O[C@H](CO)[C@@H](O)[C@H](O)[C@H]3O[C@@H]3OC[C@@H](O)[C@H](O)[C@H]3O)C[C@]12C (stereo not given in full) | -15.3% (inactive) |  |
| CC1CCC2C(C)(C)[C@H](O)CC[C@]2(C)C12Cc1c(O)cc3c(c1O2)CN(C(CCC(=O)O)C(=O)O)C3=O (stereo not given in full) | -2.29% (inactive) |  |
| Cc1cc(NC(=O)c2cccc(NC(=O)/C=C/CN(C)C)c2)ccc1Nc1nccc(-c2cccnc2)n1 |  | 26.9 µM (active) |
| CC1NC(=O)C(Cc2c[nH]c3ccccc23)NC1=O (stereo not given) | -13.7% (inactive) |  |
| CCC(=O)O[C@]1(C(=O)CCl)[C@@H](C)C[C@H]2[C@@H]3C[C@H](F)C4=CC(=O)C=C[C@]4(C)[C@@]3(F)[C@@H](O)C[C@@]21C | 17.9% (inactive) |  |
| O=C1CCC(=O)N(O)CCCCCNC(=O)CCC(=O)N(O)CCOCCNC(=O)CCC(=O)N(O)CCCCCN1 | -16.8% (inactive) |  |
| O=C(c1ccc2nccnc2c1)N1CCCCC1 | -11% (inactive) |  |
| CC1=C(c2ccc(NC(=O)c3c(F)cccc3F)cc2)CN(c2nccs2)CC1 | 21.7% (inactive) |  |
| CNc1nc(Nc2cn(C(C)(C)C#N)nc2C)ncc1C(F)(F)F | -23.2% (inactive) |  |
| CC1(C)CC2C(O)C3=C(CC(C)(O)C2C1)C(=O)OC3 (stereo not given) | -6.87% (inactive) |  |
| C=CC1(C)CC=C2C(CCC3C(C)(C(=O)O)CCCC23C)C1 (stereo not given) | -1.53% (inactive) |  |
| O=S(=O)(NC1CCNCC1)c1cc(S(=O)(=O)c2ccccc2)ccc1C(F)(F)F | 5.25% (inactive) |  |
| CC(C)=CCC[C@](C)(O[C@@H]1O[C@H](CO)[C@@H](O)[C@H](O)[C@H]1O)[C@H]1CC[C@]2(C)[C@@H]1[C@H](O)CC1[C@@]3(C)CC[C@H](O)C(C)(C)C3[C@@H](O[C@@H]3O[C@H](CO)[C@@H](O)[C@H](O)[C@H]3O)C[C@]12C (stereo not given in full) | 15.3% (inactive) |  |
| C=C1C(=O)OC2/C=C(\CO)CC/C=C(\C=O)CC(OC(=O)CC(C)C)C12 (stereo not given) |  | 14.8 µM (active) |
| C=C[C@@H]1[C@H](O[C@@H]2O[C@H](CO)[C@@H](O)[C@H](O)[C@H]2O)OC=C(C(=O)O)[C@H]1CCOC(=O)/C=C/c1ccc(O)c(O)c1 | -7.63% (inactive) |  |
| CC(=O)OCC1=CCC2C(C)(C)CCCC2(C)C12CCC(C)(CC(=O)O)O2 (stereo not given) | 25.9% (inactive) |  |
| CC(C)CC(=O)OC[C@H]1O[C@@](COC(=O)CC(C)C)(O[C@H]2O[C@H](CO)[C@@H](O)[C@H](O)[C@H]2O)[C@@H](OC(=O)CC(C)C)[C@@H]1OC(=O)CC(C)C | -0.763% (inactive) |  |

Reference: PubChem BioAssay (NCATS)
